Reference: PubChem BioAssay (NCI)
About 79,000 compounds went through this panel and 15% of them were active in at least one assay; those are over-represented in the sample as a whole. Unmarked numbers belong to inactive results. Activity calls are given as the source filed them. Cut-off read from the data, not from the text of the source: active = growth inhibition above about 70%; inactive = the rest. Where a SMILES comes first, the peptide text is derived from it. The star is where a group is joined. Boc = CC(C)(C)OC(=O)*; OtBu = CC(C)(C)O*

Test: NCI Yeast Anticancer Drug Screen. Data for the mlh1 rad18 strain (AID 175)
Settings: S. cerevisiae mlh1 rad18 strain growth inhibition; at 50.0 µM; hits give high values
How it was run: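 Genetically defined yeast (DNA repair-deficient) exposed to compounds; growth inhibition determined relative to vehicle.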

| SMILES | growth inhibition |
| --- | --- |
| CC(=O)c1ccc(N=C2C=CC(=O)O2)cc1 | 7.65% |
| COc1cc(Br)cc2nc(-c3cccs3)oc12 | -32.5% |
| CC(C(O)c1ccc(Cl)cc1)C(O)(C(F)(F)F)C(F)(F)F (stereo not given) | 99.4% (active) |
| OC(NN=C1CCCC1)(C(F)(F)Cl)C(F)(F)Cl | 9.15% |
| c1ccc(OC23CC4CC(CC(C4)C2)C3)cc1 | -21.6% |
| CCCCC(=O)N/N=C/c1ccccc1OCC | -7.6% |
| CCOC(=O)CC(NC(=O)CC(N)C(=O)O)C(=O)OCC (stereo not given) | -3.25% |
| CN(C)CCC(C(=O)NCc1ccccc1)C(=O)NCc1ccccc1 | -17.2% |
| CCOc1ccc2nc(C)ccc2c1 | 17.7% |
| CCOc1ccc(-c2nc(-c3oc4ccccc4c(=O)c3OC(C)=O)cs2)cc1 | 9.4% |
| Nc1cccc2c1C(=O)c1cccc(N)c1C2=O | 21.9% |
| O=[N+]([O-])c1ccc(Sc2c3ccccc3nc3cc(Cl)ccc23)cc1 | -28.9% |
| O=c1c(SCc2ccc(Cl)cc2)c(N2CCCCC2)cnn1-c1ccccc1 | 15.1% |
| Cc1ccc(S(=O)(=O)N/N=C(/c2ccccc2)c2ccsc2C)cc1 | 53.4% |
| NC1=NN(c2ccccc2)C(=O)C1C(=O)CCC(=O)Nc1cccc(Cl)c1 (stereo not given) | 2.1% |
| CC#CC#C/C=C1/C=CC2(CC=CO2)O1 (stereo not given) | 29.6% |
| NC(=O)C1CCCC1 | -5.05% |
| O/N=C1/C(=C/c2ccccc2)CCCC1C(NO)c1ccccc1 (stereo not given) | 57.6% |
| C=C(C)CC(O)CCCCC (stereo not given) | -13.3% |
| CC(=O)OCC1OC(n2cnc(Br)c2[N+](=O)[O-])C(OC(C)=O)C1OC(C)=O (stereo not given) | 2.75% |

| SMILES | growth inhibition |
| --- | --- |
| CCCC(=O)OCCOc1ccccc1 | 2.5% |
| O=c1c2cccnc2cc(-c2ccccc2)n1CCO | -4.15% |
| C/C(=N\N=C(\Cc1ccccc1)c1ccccc1)c1ccccc1 | 2.8% |
| Nc1cccnc1NCC(O)c1ccccc1 (stereo not given) | 10.6% |
| C[C@@H]1OC(=O)N2CCCC(=C3SCCCS3)C12 (stereo not given in full) | -12.2% |
| CCNC(=O)[B-][N+](C)(C)C | 4.5% |
| Cc1cc(NN)c2cc3c(cc2n1)OCO3 | 24.1% |
| CCCCCN(CCCCC)CC(O)c1cc(-c2ccccc2)nc2c(Cl)cc(Cl)cc12 (stereo not given) | 39.1% |
| CCOc1ccc(N=Cc2cc(Br)ccc2O)cc1 | -13.4% |
| O=C1CSC(/C(=C/c2ccccc2)c2nc3ccccc3[nH]2)=N1 | -0.25% |
| O=C(N/N=C(/c1nc2ccc(Cl)cc2[nH]c1=O)C(O)c1ccc(Cl)cc1Cl)c1ccncc1 (stereo not given) | 23.1% |
| CCOC(=O)C1=C(O)c2ccccc2S(=O)(=O)N1C (tested in a mixture with another compound) | 0% |
| CCCCC(O)(CCCC)CC(C)C | 5.85% |
| COc1ccc(OC)c(NC(=O)C(=O)NNC(=O)c2sc(NNC(C)=O)nc2C)c1 | 30.8% |
| CCOC(=O)C(CCN(C)C)(CCN(C)C)c1ccccc1 | -2.75% |
| COc1cc(NC=C2C(=O)OC(C)(C)OC2=O)c(OC)c(C)c1OC | 4.15% |
| CC(C)(C)OC(=O)CC(NC(=O)OC(C)(C)C)C(=O)NC(Cc1ccccc1)C(N)=O (stereo not given) (Boc-Asp(OtBu)-Phe-NH2; configuration not given here) | -11.3% |
| CCOC(=O)C(c1ccccc1)N(CCCN(CC)CC)c1ccccc1 (stereo not given) | 0.45% |
| CC1(C)OC2(C)CCC1C1C2N1C(=O)Nc1cccc(Cl)c1 (stereo not given) | -18.5% |
| CC(=O)OCC12CCC(O1)C1C(=O)OC(=O)C12 (stereo not given) | 1.05% |
